Screening data from PubChem BioAssay.
GPR151 activ = activators of human GPR151; PathHunter beta-arrestin GPR151 cells, luminescence; actives 1% (n = 650,000); activation, % at 11.2 µM; Q8TDV0; in the data active = activation above about 4.9%;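 also: 0% = median of compound wells and 100% = cells with positive control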
TEAD-YAP inh = TEAD-YAP interaction inhibition; HEK-TIYL cells, TEAD-Gal4/YAP UAS-luciferase luminescence; inhibition, % at 9.12 µM; actives 1.4% (n = 640,000); AID 1259422; in the data active = inhibition above about 32%;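 also: 0% = median of test compound wells and 100% = reference inhibitor wells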
MITF inh = human MITF inhibition, primary screen | O75030 | AlphaScreen MITF homodimerization, bead proximity signal | inhibition, % at 2.6 µM | actives 0.91% (n = 650,000) | AID 1259374; in the data active = inhibition above about 50%;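 also: 0% = vehicle wells with protein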
Target sequence (O75030 whole entry, looked up): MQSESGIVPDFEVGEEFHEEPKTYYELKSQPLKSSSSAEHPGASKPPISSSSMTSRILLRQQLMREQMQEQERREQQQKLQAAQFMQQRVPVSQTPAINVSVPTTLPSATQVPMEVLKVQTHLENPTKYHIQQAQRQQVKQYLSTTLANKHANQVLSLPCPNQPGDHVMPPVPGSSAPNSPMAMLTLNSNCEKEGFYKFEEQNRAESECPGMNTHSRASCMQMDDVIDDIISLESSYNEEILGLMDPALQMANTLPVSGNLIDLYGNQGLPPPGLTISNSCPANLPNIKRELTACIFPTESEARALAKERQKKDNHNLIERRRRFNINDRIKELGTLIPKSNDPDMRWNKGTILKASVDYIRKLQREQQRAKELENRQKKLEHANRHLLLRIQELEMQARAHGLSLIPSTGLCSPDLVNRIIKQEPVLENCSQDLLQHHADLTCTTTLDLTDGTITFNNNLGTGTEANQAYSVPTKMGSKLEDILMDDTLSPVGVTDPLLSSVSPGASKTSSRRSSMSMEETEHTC
FBW7 activator = human FBW7 E3 ligase activation, primary screen; Q969H0; AlphaScreen FBW7–phospho-cyclin E peptide binding, activator screen; normalized activity (activation), % at 26.1 µM; actives 0.13% (n = 650,000); AID 1259310; in the data active = normalized activity above about 1.9%;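 also: purified mutant Fbw7 with reduced substrate affinity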
* hit, by the source's call. An excerpt weighted towards active compounds, which were near 3.4% of everything screened.

SMILES | GPR151 activ | TEAD-YAP inh | MITF inh | FBW7 activator
Cc1ccccc1-n1nc([N+](=O)[O-])c(N2CCN(C3CCCCC3)CC2)[n+]1[O-] | 0 | 2 | 15 | 0
CSc1nc2c(c(=O)[nH]c(=O)n2C)n1CCSc1nc2ccccc2s1 | 0 | 37* | 5 | 1
Cc1cccc2oc(-c3ccc(N)cc3)nc12 | -3 | 51* | 2 | 0
CC(=O)Nc1ccc(Nc2nc(Nc3ccc4ncccc4c3)nc3c2ncn3C(C)C)cc1 | -1 | 36* | 3 | 0
COCc1cc(CN2CCC(C)CC2)c(O)c2ncccc12 | 0 | 65* | 104* | -1
CCOC(=O)Nc1c(C)cc(C)cc1[N+](=O)[O-] | 0 | 50* | 8 | 0
CCOc1ccc(S(=O)(=O)Nc2ccc3oc(C)c(C(=O)OC(C)C)c3c2)cc1 | -1 | 8 | 10 | 1
O=C(CCCc1nc(-c2ccc(Cl)cc2)no1)NC1CCCC1 | 1 | 34* | -11 | 0
COc1cc2c(cc1OC)C(COc1ccc([N+](=O)[O-])cc1)N(C(=O)c1ccc3c(c1)OCO3)CC2 (stereo not drawn) | -1 | 1 | 11 | 2.1*
Cn1ccnc1C(=O)C1CCCN(C(=O)CCc2nnc(-c3ccccc3)o2)C1 (stereo not drawn) | 5 | -9 | 2 | 0
CCCOC(=O)c1cccc(NC(=O)COc2ccccc2Br)c1 | 0 | 50* | 7 | 0
CNS(=O)(=O)c1ccccc1Nc1cc(Nc2ccccc2S(=O)(=O)NC)c(C(F)(F)F)cn1 | 2 | 1 | 21 | 0
O=c1c(Nc2ccccc2)c(-c2ccc(Cl)cc2)c1=O | -1 | 47* | 9 | 0
Cc1ccc(C(=O)COC(=O)CCC(=O)Nc2ccc(C(=O)OCC(C)C)cc2)cc1[N+](=O)[O-] | -1 | 7 | -4 | 0
Cc1ncn(-c2ccc(Nc3nccc(-c4ccc(C#N)c(N5CCN(C)CC5)c4)n3)cc2)n1 | -2 | 51* | -2 | 0
COCc1cc(CN2CCCCC2)c(O)c2ncccc12 | 1 | 76* | 98* | -1
COC(=O)C1C(c2c(C)cc(C)cc2C)C(C(=O)OC)S(=O)(=O)CS1(=O)=O (stereo not drawn) | 1 | -1 | -3 | 0
COc1cc(Nc2cc(Nc3nccc4ccccc34)nc(N)n2)cc(OC)c1OC | -1 | 77* | -1 | 0
O=C(CSc1ncc(CO)n1Cc1ccc(F)cc1)Nc1cccc2ccccc12 | -1 | 1 | -2 | 0
CC(NC(=O)CCCSc1nc2ccccc2s1)c1ccc(S(N)(=O)=O)cc1 (stereo not drawn) | 1 | -11 | -7 | 0
OCCNc1nc(Nc2nccc3ccccc23)nc2c1ncn2-c1ccsc1 | 1 | 58* | 0 | 0
N#CC1=C(SCC(=O)Nc2ccc(Br)cc2)NC(=O)CC1c1ccc(O)cc1 (stereo not drawn) | 0 | 39* | 14 | 0
O=C(c1cccc(C(F)(F)F)c1)N1CCn2c1nc1ccccc12 | 0 | -5 | 1 | 0
Oc1c(C(c2ccccn2)N2CCCC2)ccc2cccnc12 (stereo not drawn) | 2 | 67* | 107* | 0
COCCC(=O)NCC1Cc2c(F)ccc(-c3ccc(C(=O)C4CC4)cc3)c2O1 (stereo not drawn) | -1 | -25 | 1 | 0
SMILES | GPR151 activ | TEAD-YAP inh | MITF inh | FBW7 activator
O=C(NCCc1ccc(O)cc1)c1cnc(-c2ccccc2)s1 | 1 | -18 | 15 | 0
NS(=O)(=O)c1ccc(N2CCN(S(=O)(=O)c3cccs3)CC2)c([N+](=O)[O-])c1 | 1 | 34* | 0 | 0
O=C(NC1CC1)c1ccc(-c2nc(NCc3ccccc3)c3ncn(-c4ccccc4)c3n2)cc1 | 2 | 2 | -7 | 0
COc1ccc(C(=O)CCC(=O)NC2CCCCCCC2)cc1 | 0 | 9 | 9 | 0
COc1ccc(Nc2cc(C)nc3ccc(OC)cc23)cc1 | -1 | 10 | -1 | 0
Cc1ccc(-c2cc(C(=O)NN)[nH]n2)c(C)c1 | -2 | 43* | 3 | 0
Cc1ccc(NC(=O)c2cnn3c(C(F)(F)F)cc(-c4ccco4)nc23)cc1 | 0 | -5 | 4 | 0
COc1ccc(CCNC(=O)c2ccc3nc(Nc4ccc(-n5ccnc5)cc4)sc3c2)cc1 | 2 | 62* | 11 | 0
CCN1C=CC(=C2C(=O)c3ccccc3C2=O)C=C1 | -6 | 95* | -18 | 0
O=C(NCCc1ccc(O)cc1)c1ccnc(N2CCN(c3ccccn3)CC2)c1 | -1 | 45* | -7 | 0
CN(Cc1cscn1)Cc1ccc(C(=O)NCc2cccs2)c(=O)[nH]1 | -1 | 9 | 10 | -1
COC(=O)c1c(N)sc(C(=O)Nc2ccc(C)cc2C)c1C | -3 | 76* | -18 | 0
CCOc1ccc(/C=N/NC(=O)/C(=C/c2ccccc2O)NC(=O)c2ccccc2)cc1 | -8 | 88* | 31 | 0
COC(=O)C(O)(c1cc(C)c(NC(=O)c2ccc(F)cc2)c(C)c1)C(F)(F)F (stereo not drawn) | 0 | 0 | 8 | 0
COc1cc(NC(=O)c2cc(-c3cccs3)on2)cc(OC)c1OC | 0 | 36* | -5 | 0
CNC(=O)CN(Cc1ccccc1)S(=O)(=O)c1ccc(F)cc1 | -1 | 9 | 2 | 0
COc1cccc(-n2nc(C(=O)NCCc3ccc(OC)c(OC)c3)c3ccccc3c2=O)c1 | 1 | 36* | 10 | 0
C=CCOc1ccc(C=C2C(=O)N(C)C(=S)N(C)C2=O)cc1OC | 0 | 0 | 67* | 0
CN1CCN(C(c2ccccn2)c2ccc3cccnc3c2O)CC1 (stereo not drawn) | 0 | 15 | 90* | 0
Cn1nccc1Nc1nc(C(=O)NCc2ccccc2)cs1 | -1 | -3 | 5 | 0
COc1ccc(O)c(C2=Nc3ccccc3N=C(c3ccc(C(C)(C)C)cc3)C2)c1 | 2 | 56* | 7 | 0
COc1ccc(C=O)cc1OC(=O)c1ccccc1 | 1 | 5 | -4 | 0
COc1cc(Cn2c(-c3nonc3N)nc3ccccc32)ccc1C | -1 | 51* | 2 | 0
O=C(CSc1nnc(Cc2ccccc2)n1Cc1ccco1)N1CCCCC1 | -1 | 8 | 3 | 0
COCCOC(=O)c1[nH]c2c(c1C)C(=O)CC(c1ccc(OC)c(OC)c1)C2 (stereo not drawn) | 0 | 27 | 8 | 0
SMILES | GPR151 activ | TEAD-YAP inh | MITF inh | FBW7 activator
COc1ccc(/C=C2/SC(=O)N(CCCC(=O)Nc3cccc(O)c3)C2=O)cc1 | 0 | 66* | -3 | 0
O=C1N[C@@H](Cc2ccccc2)C(=O)N2CCN(Cc3cccc4cccnc34)C[C@H]12 | -1 | 2 | 9 | 1
COc1ccc(S(=O)(=O)Nc2cc(OC)ccc2OC)cc1 | 3 | 61* | -10 | 0
OCC1CCCN1c1nc(NC2CCN(Cc3ccccc3)CC2)c2ncn(C3CCCCC3)c2n1 (stereo not drawn) | -1 | -15 | 2 | 0
CCOC(=O)C1=C(CC)NC2=C(C(=O)CCC2)C1c1ccc(OC)c(Br)c1 (stereo not drawn) | 0 | 0 | -6 | 0
CCN1C(=O)N(CC)C2NC(=S)NNC21 (stereo not drawn) | 2 | 82* | 7 | 0
O=C(NC1CC1)c1ccc(-c2nc(NCc3nc4ccccc4[nH]3)c3ncn(C4CCCCC4)c3n2)cc1 | -1 | 45* | 5 | 0
CCOc1ccc2nc(NC(=O)C3(S(=O)(=O)c4ccc(C)cc4)CC3)sc2c1 | 0 | 3 | 1 | 0
CCN(CC)c1ccc2c(C)cc(=O)oc2c1 | 2 | -13 | -5 | 1
